Assay results: the supplement of paper PMC11732987, “Enantioselective OTUD7B fragment discovery through chemoproteomics screening and high-throughput optimisation” (Communications Chemistry, 2025)

Legend:
Assay in all cases: log2 ratio of Biotin-Ahx-Ub-VS probe labelling (fragment/DMSO); higher = less target engagement (more negative = stronger competition), active = hit call of the paper (q ≤ 0.05, log2 ratio ≤ -1)
Settings in all cases: compound concentration: 200 uM; treatment time: 3 h
[1] = target: T1, USP42 (UniProt Q9H9J4)
T1 sequence (whole entry): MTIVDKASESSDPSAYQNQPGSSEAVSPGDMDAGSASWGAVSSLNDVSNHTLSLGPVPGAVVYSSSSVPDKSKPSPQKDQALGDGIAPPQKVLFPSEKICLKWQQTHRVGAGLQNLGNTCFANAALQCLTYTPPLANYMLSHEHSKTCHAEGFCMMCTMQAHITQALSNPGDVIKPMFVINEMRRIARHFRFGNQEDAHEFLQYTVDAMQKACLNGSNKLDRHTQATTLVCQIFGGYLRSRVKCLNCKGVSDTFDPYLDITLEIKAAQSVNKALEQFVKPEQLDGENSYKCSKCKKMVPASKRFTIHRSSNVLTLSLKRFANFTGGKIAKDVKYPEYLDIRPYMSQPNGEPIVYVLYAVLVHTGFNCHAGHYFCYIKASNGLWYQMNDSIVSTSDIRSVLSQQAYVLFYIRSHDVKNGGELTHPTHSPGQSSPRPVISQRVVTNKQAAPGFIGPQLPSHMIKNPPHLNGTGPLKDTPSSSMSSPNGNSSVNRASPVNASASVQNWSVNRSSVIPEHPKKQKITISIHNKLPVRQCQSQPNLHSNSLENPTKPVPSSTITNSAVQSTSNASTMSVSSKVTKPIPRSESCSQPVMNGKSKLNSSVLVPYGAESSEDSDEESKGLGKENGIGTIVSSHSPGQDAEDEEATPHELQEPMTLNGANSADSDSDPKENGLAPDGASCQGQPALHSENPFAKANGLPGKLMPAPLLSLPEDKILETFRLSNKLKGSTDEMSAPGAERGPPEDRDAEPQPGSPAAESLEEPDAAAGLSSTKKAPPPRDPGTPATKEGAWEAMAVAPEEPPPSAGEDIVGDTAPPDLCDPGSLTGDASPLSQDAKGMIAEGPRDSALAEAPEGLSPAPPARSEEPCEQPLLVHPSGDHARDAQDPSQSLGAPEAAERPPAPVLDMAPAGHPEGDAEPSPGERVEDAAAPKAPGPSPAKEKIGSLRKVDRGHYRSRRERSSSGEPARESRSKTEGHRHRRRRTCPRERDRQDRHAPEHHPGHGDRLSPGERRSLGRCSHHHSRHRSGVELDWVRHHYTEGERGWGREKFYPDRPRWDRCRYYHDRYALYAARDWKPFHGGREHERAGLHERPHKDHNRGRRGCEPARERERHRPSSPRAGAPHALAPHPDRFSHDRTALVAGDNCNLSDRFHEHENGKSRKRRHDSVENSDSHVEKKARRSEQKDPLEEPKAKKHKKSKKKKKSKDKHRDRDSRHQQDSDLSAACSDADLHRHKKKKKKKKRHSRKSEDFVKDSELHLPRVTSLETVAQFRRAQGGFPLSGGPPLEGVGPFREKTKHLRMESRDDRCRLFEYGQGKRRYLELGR
How it was run: (§1)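 Fragment (200 µM) or vehicle was incubated for 3 h with triplicate HEK293T lysate samples of 495 µg, which were then treated with Biotin-Ahx-Ub-VS at 0.5 µM final for 1 h. Labelled DUBs were enriched on NeutrAvidin, digested with LysC and trypsin, and analysed by diaPASEF LC-MS/MS. Values are average log2 fragment/vehicle ratios from an unpaired t-test on global-median-normalised Spectronaut label-free quantities, using proteins with ≥2 unique peptides.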

[2] = target: USP46 (UniProt P62068)
USP46, sequence (P62068 whole entry): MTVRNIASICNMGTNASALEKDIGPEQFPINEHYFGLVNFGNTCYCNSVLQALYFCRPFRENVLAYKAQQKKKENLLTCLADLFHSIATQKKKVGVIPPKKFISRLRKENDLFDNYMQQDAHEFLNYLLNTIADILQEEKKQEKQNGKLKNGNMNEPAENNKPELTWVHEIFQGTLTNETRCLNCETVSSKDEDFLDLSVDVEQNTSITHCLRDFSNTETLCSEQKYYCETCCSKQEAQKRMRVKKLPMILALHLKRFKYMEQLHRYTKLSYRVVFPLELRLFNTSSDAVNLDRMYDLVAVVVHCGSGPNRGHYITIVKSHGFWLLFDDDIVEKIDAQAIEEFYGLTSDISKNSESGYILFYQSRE
How it was run: as §1

[3] = target: T2, USP47 (UniProt Q96K76)
T2 sequence (whole entry): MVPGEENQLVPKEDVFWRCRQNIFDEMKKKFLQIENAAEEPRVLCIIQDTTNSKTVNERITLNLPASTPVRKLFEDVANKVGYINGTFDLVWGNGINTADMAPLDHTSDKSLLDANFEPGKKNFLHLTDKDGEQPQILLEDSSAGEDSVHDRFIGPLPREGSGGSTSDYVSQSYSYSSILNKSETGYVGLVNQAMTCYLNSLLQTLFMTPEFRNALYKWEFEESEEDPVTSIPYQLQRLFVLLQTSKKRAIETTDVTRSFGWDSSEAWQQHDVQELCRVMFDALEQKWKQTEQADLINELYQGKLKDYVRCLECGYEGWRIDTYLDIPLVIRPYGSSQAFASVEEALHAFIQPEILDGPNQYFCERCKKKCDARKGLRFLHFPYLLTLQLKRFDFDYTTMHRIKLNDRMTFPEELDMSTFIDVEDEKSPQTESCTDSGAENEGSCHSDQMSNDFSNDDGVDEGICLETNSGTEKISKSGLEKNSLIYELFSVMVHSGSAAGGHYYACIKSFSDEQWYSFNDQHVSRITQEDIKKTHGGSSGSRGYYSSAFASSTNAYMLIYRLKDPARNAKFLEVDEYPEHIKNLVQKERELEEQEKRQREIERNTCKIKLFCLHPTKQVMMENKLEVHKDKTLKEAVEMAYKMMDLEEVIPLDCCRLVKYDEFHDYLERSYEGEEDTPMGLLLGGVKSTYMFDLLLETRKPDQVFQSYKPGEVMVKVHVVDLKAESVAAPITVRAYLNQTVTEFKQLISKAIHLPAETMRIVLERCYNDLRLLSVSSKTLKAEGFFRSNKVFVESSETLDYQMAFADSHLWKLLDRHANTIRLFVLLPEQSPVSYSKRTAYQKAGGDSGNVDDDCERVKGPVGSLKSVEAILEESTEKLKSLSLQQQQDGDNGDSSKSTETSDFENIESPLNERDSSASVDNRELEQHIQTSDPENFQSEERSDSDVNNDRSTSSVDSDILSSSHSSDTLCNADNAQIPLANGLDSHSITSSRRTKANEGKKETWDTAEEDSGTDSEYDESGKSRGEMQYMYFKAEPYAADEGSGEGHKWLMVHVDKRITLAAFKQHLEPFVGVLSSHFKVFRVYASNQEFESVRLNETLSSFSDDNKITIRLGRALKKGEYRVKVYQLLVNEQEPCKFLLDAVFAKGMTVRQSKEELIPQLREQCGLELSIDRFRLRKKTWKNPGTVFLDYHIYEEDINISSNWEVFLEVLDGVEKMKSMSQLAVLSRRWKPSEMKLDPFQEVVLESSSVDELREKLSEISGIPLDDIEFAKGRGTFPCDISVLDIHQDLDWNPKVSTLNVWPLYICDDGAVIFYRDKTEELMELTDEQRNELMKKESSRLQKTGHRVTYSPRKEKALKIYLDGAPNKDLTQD
How it was run: as §1

[4] = target: T3, USP48 (UniProt Q86UV5)
T3 sequence (whole entry): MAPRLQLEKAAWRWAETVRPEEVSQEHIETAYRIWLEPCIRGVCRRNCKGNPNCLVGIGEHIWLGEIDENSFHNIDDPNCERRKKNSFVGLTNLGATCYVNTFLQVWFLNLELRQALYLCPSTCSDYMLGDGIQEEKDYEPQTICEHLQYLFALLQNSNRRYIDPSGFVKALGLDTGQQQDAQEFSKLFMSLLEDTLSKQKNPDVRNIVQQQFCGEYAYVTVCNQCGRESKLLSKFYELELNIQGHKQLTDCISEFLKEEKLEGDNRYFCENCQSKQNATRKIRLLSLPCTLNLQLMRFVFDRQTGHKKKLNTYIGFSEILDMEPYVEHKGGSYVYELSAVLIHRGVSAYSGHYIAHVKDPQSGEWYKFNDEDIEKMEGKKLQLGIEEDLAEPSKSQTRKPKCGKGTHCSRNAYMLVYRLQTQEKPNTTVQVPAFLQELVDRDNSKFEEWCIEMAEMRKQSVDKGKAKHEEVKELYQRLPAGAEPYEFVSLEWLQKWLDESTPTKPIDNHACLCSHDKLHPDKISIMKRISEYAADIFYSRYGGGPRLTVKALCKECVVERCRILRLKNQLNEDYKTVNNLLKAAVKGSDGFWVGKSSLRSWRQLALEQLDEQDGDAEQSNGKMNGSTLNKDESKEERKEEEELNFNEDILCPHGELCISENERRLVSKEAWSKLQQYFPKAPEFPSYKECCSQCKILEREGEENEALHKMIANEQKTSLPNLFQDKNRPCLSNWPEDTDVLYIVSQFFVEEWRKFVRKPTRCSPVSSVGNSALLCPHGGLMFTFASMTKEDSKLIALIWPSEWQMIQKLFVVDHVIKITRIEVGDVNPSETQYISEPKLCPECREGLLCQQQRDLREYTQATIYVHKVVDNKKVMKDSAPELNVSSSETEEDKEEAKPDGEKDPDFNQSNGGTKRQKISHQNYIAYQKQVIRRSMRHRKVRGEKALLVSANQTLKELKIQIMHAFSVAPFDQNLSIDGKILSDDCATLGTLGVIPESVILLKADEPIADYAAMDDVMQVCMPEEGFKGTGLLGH
How it was run: as §1

[5] = target: T4, USP5 (UniProt P45974)
T4 sequence (whole entry): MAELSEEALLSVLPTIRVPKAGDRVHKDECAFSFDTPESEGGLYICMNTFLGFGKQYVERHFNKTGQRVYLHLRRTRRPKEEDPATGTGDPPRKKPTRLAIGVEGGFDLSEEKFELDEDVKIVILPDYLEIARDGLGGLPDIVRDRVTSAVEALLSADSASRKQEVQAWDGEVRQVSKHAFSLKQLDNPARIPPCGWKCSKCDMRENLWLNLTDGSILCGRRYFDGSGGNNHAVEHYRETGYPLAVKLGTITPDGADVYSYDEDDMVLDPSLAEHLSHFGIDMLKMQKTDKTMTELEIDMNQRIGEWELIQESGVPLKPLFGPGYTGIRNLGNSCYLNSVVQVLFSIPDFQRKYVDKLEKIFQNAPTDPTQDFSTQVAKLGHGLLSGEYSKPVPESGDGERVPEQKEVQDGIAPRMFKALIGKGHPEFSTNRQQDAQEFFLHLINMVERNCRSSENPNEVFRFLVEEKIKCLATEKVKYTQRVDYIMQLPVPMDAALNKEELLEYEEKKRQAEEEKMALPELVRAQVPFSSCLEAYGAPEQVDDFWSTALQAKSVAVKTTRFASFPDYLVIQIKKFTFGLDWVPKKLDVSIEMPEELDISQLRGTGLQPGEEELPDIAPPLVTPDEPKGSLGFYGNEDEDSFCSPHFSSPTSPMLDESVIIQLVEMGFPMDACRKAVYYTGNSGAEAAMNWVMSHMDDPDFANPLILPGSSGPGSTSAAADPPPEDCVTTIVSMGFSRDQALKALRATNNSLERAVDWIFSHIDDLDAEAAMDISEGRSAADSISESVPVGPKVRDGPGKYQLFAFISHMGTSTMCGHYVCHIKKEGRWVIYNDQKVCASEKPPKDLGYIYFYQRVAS
How it was run: as §1

[6] = target: USP54 (UniProt Q70EL1)
USP54, sequence (Q70EL1 whole entry): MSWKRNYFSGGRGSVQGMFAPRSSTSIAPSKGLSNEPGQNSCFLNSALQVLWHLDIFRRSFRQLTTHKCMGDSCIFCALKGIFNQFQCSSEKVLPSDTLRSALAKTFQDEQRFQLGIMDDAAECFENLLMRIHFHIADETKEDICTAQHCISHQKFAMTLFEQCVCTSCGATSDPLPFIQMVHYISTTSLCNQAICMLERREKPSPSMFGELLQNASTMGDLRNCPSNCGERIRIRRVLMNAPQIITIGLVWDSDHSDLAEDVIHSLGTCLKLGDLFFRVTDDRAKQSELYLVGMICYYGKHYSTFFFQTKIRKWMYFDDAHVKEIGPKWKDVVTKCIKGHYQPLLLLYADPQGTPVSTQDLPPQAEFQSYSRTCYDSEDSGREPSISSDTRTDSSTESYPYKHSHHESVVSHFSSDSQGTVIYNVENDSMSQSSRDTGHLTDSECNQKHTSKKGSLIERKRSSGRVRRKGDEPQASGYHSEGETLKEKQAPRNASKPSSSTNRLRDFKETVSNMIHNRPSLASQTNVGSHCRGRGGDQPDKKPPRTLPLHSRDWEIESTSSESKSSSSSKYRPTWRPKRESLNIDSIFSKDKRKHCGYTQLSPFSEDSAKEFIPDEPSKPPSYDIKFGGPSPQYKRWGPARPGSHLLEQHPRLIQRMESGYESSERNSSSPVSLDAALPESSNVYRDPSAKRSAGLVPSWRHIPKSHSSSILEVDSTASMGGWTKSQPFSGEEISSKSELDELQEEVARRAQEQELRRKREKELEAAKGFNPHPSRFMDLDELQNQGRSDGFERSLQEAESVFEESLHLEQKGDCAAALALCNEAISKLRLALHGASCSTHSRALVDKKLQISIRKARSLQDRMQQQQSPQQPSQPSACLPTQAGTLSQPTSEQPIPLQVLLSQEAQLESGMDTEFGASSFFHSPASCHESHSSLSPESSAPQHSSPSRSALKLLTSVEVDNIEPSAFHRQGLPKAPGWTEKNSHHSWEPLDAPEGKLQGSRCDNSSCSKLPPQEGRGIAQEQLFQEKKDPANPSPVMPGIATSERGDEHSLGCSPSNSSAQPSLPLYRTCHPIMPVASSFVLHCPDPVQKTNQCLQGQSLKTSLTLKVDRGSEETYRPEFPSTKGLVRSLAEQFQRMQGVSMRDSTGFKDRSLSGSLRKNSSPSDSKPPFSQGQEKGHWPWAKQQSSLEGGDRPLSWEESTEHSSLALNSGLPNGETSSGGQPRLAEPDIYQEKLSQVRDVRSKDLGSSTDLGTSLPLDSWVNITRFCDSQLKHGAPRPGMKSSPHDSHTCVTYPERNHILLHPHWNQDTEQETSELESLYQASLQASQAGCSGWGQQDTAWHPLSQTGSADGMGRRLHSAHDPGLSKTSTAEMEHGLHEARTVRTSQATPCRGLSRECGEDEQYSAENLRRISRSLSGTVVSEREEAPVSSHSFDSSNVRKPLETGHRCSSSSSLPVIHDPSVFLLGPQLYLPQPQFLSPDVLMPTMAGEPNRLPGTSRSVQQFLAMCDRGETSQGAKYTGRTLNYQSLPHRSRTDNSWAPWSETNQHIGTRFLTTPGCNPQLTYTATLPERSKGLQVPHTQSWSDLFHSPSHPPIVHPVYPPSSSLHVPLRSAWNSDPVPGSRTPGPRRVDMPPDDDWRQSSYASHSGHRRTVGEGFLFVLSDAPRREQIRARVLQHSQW
How it was run: as §1

[7] = target: USP7 (UniProt Q93009)
USP7, sequence (Q93009 whole entry, looked up): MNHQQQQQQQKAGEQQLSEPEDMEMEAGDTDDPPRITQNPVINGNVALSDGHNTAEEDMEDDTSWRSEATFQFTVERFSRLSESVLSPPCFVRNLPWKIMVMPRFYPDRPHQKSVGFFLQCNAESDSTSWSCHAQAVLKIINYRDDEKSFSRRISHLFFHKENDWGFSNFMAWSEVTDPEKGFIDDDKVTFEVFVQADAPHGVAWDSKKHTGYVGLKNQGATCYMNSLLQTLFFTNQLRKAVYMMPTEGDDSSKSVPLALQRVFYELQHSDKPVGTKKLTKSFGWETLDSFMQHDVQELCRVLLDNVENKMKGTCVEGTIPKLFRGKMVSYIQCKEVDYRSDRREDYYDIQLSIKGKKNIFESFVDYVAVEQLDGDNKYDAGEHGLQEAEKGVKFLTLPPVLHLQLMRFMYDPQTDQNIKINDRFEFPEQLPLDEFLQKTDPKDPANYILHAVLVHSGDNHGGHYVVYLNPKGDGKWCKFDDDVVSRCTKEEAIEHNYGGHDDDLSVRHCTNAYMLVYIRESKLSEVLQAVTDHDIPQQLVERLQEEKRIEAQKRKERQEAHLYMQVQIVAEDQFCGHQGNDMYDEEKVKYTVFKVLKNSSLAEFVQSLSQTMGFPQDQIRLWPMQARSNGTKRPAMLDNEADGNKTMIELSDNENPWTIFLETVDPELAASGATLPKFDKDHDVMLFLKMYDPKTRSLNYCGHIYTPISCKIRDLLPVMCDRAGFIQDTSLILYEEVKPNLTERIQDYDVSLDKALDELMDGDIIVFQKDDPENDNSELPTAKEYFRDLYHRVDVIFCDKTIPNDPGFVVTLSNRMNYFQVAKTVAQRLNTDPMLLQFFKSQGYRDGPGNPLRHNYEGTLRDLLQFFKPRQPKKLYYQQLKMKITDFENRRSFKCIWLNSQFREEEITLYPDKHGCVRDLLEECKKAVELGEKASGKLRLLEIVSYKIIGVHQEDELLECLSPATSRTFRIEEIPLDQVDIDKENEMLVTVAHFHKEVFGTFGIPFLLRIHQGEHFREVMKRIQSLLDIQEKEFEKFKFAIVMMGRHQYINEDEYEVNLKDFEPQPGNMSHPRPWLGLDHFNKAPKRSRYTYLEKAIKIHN
How it was run: as §1

[8] = target: T5, USP8 (UniProt P40818)
T5 sequence (whole entry): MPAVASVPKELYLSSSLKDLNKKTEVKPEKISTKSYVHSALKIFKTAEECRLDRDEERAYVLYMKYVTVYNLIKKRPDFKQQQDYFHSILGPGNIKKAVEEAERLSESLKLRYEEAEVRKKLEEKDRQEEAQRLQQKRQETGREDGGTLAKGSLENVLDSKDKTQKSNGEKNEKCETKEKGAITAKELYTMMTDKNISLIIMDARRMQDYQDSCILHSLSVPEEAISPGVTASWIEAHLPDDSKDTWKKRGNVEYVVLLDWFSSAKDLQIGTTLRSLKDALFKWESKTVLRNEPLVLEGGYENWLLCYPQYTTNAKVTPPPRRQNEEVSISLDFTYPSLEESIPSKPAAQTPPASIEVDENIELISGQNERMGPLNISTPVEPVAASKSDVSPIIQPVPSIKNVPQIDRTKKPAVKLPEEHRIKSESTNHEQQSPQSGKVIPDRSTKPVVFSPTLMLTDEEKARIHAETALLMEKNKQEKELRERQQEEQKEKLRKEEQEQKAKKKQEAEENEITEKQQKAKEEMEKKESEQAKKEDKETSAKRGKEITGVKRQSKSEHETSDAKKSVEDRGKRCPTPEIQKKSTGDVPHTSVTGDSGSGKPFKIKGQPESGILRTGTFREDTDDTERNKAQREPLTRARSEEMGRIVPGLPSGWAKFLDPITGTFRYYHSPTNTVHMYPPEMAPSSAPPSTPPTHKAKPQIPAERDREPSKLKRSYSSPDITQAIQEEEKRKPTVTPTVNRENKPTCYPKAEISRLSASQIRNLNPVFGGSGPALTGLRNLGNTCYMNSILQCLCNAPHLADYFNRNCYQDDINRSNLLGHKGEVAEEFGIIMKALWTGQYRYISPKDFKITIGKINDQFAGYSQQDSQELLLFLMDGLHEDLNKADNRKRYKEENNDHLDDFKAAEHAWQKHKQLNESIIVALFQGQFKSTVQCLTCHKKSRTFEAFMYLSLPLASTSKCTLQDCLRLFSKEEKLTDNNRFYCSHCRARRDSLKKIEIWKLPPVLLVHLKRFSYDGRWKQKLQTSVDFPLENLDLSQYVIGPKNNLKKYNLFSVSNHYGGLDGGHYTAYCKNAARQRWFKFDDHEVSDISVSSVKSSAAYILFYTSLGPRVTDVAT
How it was run: as §1

Measured: log2 ratio of Biotin-Ahx-Ub-VS probe labelling

Cc1ccc(CN(C)C(=O)CCl)o1
inactive: [1] 0.191 | [2] -0.175 | [3] 0.0147 | [4] -0.264 | [5] 0.245 | [6] 0.355 | [7] -0.538 | [8] -0.199
